Results reported in ChEMBL document CHEMBL3988442, “University of Dundee, Small-Polar-MMV Screening Library” (2021).
Values joined by “and” are separate entries in the source; they are usually repeats but may differ in a detail not shown here. Equal entries are not always repeated. In all, about 34,000 compounds went through this assay and about 290 (0.85%) showed an effect of 50% or more. The list comes from a sample in which strong results are over-represented; it also holds similar structures and randomly drawn compounds.

Tested on: Plasmodium falciparum
Test: Plasmodium falciparum sporozoite viability assay
Type: functional, organism-based
Set-up: scale not given: in the data most compounds retested in dose-response had high values

SMILES | Percent Effect | Percent Effect (10 mM as filed; unlikely as a test dose)
Cc1cc(C)n(C2CN(CCC(=O)NC3CCCCC3)C2)n1 | -0.4038% | –
CN[C@@H]1CCC[C@@H](Oc2ccccc2Oc2ccc(C)cc2)[C@@H]1O | 14.14% | –
CSc1cc2c(cc1NC(=O)NCC(=O)N(C)C)OCCO2 | – | -16.92% and -17.04% and -26.51%
CCN(CC)S(=O)(=O)c1cc2c3c(c1)c(C)cc(=O)n3CC2 | 16.61% | –
CCC(=O)N1CCC2(CC1)CNC(=O)c1cc(C)ccc1O2 | 7.401% | –
CNC(=O)C1CCN(Cc2nc(-c3ccc(SC)cc3)oc2C)C1 (configuration not stated) | – | -17.68% and 5.16% and 2.023%
COc1ccc(C(CO)NC(=O)Nc2cccc(C#N)c2)cc1 (configuration not stated) | – | 6.223% and 12.91% and -11.88%
OCC1CCCCN1c1ccc(-c2nc(-c3ccccc3F)no2)cn1 (configuration not stated) | – | 104% and 108.6% and 106.3%
CC(=O)Nc1ncc(S(=O)(=O)Nc2ccc(C)cc2)s1 | – | -23.3% and -22.01%
Cc1ccnc(NC(=O)CCNC(=O)c2ccccc2Cl)c1 | – | 67.45% and 43.1%
CCC1c2ccsc2CCN1C(=O)NCc1ccc(C)nc1 (configuration not stated) | 6.154% | –
O=c1[nH]c(CCN2CCCC2Cn2cncn2)nc2ccccc12 (configuration not stated) | 9.596% | –
OC1CCN(c2ccc(CNc3nc4ccccc4s3)cc2F)CC1 | – | 62.02% and 41.95% and 71.05%
CCC(=O)N1CCCC1(C)c1nc(C)no1 (configuration not stated) | 15.01% | –
O=C(Nc1ccccc1)c1nn(C2CCS(=O)(=O)C2)c2c1CCCC2 (configuration not stated) | – | 23.34% and 42.14% and 38.32%
Cc1cc(C)n(C2CCN(Cc3nc4ccccc4n3C)CC2)n1 | 1.623% | –
CN1CCCC1c1ccc(C(=O)N2CCc3ccccc3C2)s1 (configuration not stated) | – | 96.19% and 93.66% and 95.32%
Cc1nnc2n1CCN(CCOc1ccccc1)C2 | – | -26.14% and -25.56% and -5.728%
Cc1cnc(N(C)Cc2cnc3ccccc3n2)nc1N(C)C | – | 42.78% and 58%

SMILES | Percent Effect | Percent Effect (10 mM as filed; unlikely as a test dose)
Cc1nc(CN2CCc3c(nc(C4CC4)n3C)C2)nc2ccccc12 | – | -16.27% and -10.13%
CNC(=O)CCNC(=O)CCc1c(C)nc2cc(O)nn2c1C | 8.263% | –
C1CCCN(CC2CCCN(Cc3noc(C4CC4)n3)C2)CC1 (configuration not stated) | 3.026% | –
CC[S+]([O-])CCc1nc(CC(C)C)nn1-c1ccc2c(c1)OCCO2 (configuration not stated) | – | 61.59% and 54.31%
O=C(c1cc(=O)c(OCc2ccccc2)co1)N1CCSCC1 | -8.629% | –
O=C(Nc1ccc(Cl)cc1)c1nn(C2CCS(=O)(=O)C2)c2c1CCCC2 (configuration not stated) | – | -17.96% and -20.43%
O=C(Cn1cc(Cl)cn1)Nc1ccc2c(c1)OCCCO2 | – | -49.11% and -46.89%
COCCNC(=O)Cn1ccc2cccc(OC)c21 | – | 24.03% and 24.86%
CC(C)c1n[nH]c(C(=O)Nc2ccnn2C(C)C)c1Br | – | 92.02% and 87.97% and 88.19%
CCc1noc(CN(CC)Cc2cc3cc(C)ccc3[nH]c2=O)n1 | -10% | –
Cc1ccnc(NCCNC(=O)CCNC(=O)c2ccccc2F)c1 | – | 3.593% and 6.463%
CCc1cnc(N2CCc3cc(C(=O)NC)c(N(C)C)nc3CC2)nc1.O=C(O)C(F)(F)F | 0.8439% | –
Cn1cncc1CN1CCC(O)(Cn2nc(-c3cccs3)oc2=O)CC1.O=C(O)CC(O)(CC(=O)O)C(=O)O | -17.63% | –
CN(Cc1noc(C2CC2)n1)C1CCN(CC(=O)N2CCOCC2)C1 (configuration not stated) | 4.316% | –
CCn1c(N)nc2cc(C(=O)NCc3ccccc3Cl)cnc21 | – | -6% and 9.799% and 1.435%
Cc1cc(C(=O)N2CCCC(n3cncn3)C2)no1 (configuration not stated) | 2.312% | –
COc1cccc(CNC(=O)C(c2cccc(F)c2)N2CCOCC2)c1 (configuration not stated) | -3.044% | –
Cc1ccc(-c2nnc(CN3CCc4cnc(C)nc4C3)o2)cc1 | – | 3.206% and -6.075% and -3.091%
CCn1cc(NC(=O)NCC(c2cccc(OC)c2)N(C)C)cn1 (configuration not stated) | – | 18.25% and 14.26% and 26.58%

SMILES | Percent Effect | Percent Effect (10 mM as filed; unlikely as a test dose)
CC(C)N(C)[C@@H]1CCN(S(C)(=O)=O)[C@H]1Cc1ccccc1 | 3.466% | –
CCC1CN(C(=O)c2ncccc2O)CCC(=O)N1Cc1ccccc1 (configuration not stated) | – | -58.66% and -61.44%
CCOC(=O)CSc1ccc(-c2nc(C)no2)cn1 | – | -0.4631% and 0.4035%
COCC(=O)N1CCN(Cc2csc(-c3ncccn3)n2)CC1 | – | -31.63% and -33.22% and -17.89%
OCC1CCCN1c1cc(N2CCc3ccccc3C2)ncn1 (configuration not stated) | 3.468% | –
Oc1nnc(-c2cccs2)c2sc(N3CCCC3)nc12 | – | -6.906% and -7.819%
CCn1c(N)nc2cc(C(=O)NCCc3nnc(C)s3)cnc21 | – | -8.165% and -11.66%
Cc1cn2c(n1)C(CNCc1cccc3c1OCO3)CCC2 (configuration not stated) | 10.56% | –
CCOc1ccc(-c2cc(=O)n3c(n2)CCCCC3)cc1 | -4.121% | –
CN(C)CCNC(=O)c1sc2ccccc2c1C1CCC(CN)CC1.Cl (configuration not stated) | 13.87% | –
CN(Cc1nnc(-c2cccs2)o1)Cc1nc2c(s1)CCCC2 | – | 22.52% and 35.26% and 20.64%
CC(NC(=O)c1cc(N2CCNC2=O)ccc1F)c1ccc(F)cc1 (configuration not stated) | – | -9.982% and -2.184%
Cc1cnc(CCNc2cccc(CC3CCCNC3)n2)s1.Cl (configuration not stated) | -6.2% | –
O=C(Nc1cc(CCC2CCN(CCO)CC2)ccn1)c1ccccn1 | – | 45.19% and 58.77% and 35.89%
OCC1CCCN1c1cc(NCCc2ccccn2)ncn1 (configuration not stated) | – | 91.05% and 79.59%
CC(C)COCC1CN(Cc2ccco2)Cc2ncn(C)c21 (configuration not stated) | 12.26% | –
CC(=O)Nc1ncc(S(=O)(=O)Nc2cccc(F)c2)s1 | – | -17.58% and -16.77%
CN(C)c1ncccc1CNS(=O)(=O)c1ccc(F)cc1F | 5.626% | –
Cc1nn(C)cc1CN1CCC(c2ncc(Cl)cc2S(C)(=O)=O)CC1 | 3.927% | –
